Assay results taken from PubChem BioAssay AID488969 (Vanderbilt High Throughput Screening Facility, 2010).
Whole data set: some 110,000 compounds, median “z-score” near -0.1, cut for the highest 2% near 2. Many of the other results were omitted from the sample, so the highest values are more common in it than they were. Active and inactive are the calls of the source.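 The calls were made as follows: active = z-score in the third read window above 3 or below -3; inactive = the rest.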

Molecular target: Metabotropic glutamate receptor 8 (Rattus norvegicus) (UniProt P70579)
Assay: rat mGluR8 modulators via GIRK flux, primary screen, cell-based, thallium flux, HTS (AID 488969)
Settings: HEK293 rat mGluR8, GIRK (G protein-gated inwardly rectifying potassium channel) thallium flux, FluoZin2; at 10 µM; stronger effect = higher value; submaximal glutamate (EC20) added with thallium

Chain of Metabotropic glutamate receptor 8 (Rattus norvegicus) (P70579 whole entry, looked up): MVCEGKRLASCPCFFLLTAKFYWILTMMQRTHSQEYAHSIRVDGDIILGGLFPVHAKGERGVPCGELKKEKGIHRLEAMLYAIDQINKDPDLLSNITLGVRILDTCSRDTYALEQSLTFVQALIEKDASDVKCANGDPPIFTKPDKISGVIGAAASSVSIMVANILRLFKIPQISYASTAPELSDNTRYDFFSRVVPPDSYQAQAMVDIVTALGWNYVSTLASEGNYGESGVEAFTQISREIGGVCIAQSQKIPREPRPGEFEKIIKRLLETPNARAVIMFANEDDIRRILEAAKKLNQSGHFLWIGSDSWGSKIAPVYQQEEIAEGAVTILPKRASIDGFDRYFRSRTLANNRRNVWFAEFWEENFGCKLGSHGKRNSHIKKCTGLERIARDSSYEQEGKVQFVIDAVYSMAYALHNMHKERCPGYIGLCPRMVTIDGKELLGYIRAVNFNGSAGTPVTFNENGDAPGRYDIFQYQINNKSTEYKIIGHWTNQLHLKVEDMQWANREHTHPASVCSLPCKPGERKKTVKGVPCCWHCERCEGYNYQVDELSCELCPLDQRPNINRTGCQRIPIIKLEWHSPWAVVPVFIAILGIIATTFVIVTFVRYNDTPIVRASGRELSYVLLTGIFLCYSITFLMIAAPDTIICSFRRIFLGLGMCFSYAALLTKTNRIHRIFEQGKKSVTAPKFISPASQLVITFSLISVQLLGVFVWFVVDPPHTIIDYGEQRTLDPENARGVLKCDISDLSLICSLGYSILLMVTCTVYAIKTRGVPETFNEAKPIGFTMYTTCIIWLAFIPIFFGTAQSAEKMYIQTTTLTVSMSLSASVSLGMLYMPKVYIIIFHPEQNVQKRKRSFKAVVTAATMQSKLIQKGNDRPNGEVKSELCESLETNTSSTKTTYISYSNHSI

Row | Structure (SMILES) | z-score
1 | COCCCN1C(=O)c2ccccc2C1C(=O)NC1CCCCCC1 (stereo not given) | 0.0327
2 | COC(=O)CCC(=O)Nc1ccc(C)cc1OC(=O)CCC(=O)OC | 0.273
3 | O=C(Nc1ccc2c(c1)OCCO2)C1CCCN(S(=O)(=O)c2cccc3nsnc23)C1 (stereo not given) | 0.545
4 | COc1ccccc1NC(=S)NCCc1ccc(Cl)cc1 | 3.06 (active)
5 | COC(=O)C(CC(=O)c1ccc(Cl)cc1)c1ccc(C)cc1 (stereo not given) | -0.155
6 | O=c1c2c(nc3c(-c4ccc(Cl)cc4)c[nH]n13)CCCC2 | 12 (active)
7 | COC(=O)Nc1sc(C(=O)N(C)C)c(C)c1C(=O)OC | 0.175
8 | COC(=O)Cc1[nH]nc2c1C(c1c[nH]c3ccccc13)C(C#N)=C(N)O2 (stereo not given) | -0.415
9 | CN(c1ccccc1)S(=O)(=O)c1ccc(NC(=S)NC(=O)c2ccccc2)cc1 | 3.04 (active)
10 | COc1cccc2sc(Nc3nc4ccc(NC(C)=O)cc4s3)nc12 | -0.147
11 | CCSc1nc2c(sc3ccccc32)c(=O)n1C(C)C | 0.00726
12 | Cc1cccnc1NC(=S)NC(=O)/C=C/c1ccco1 | 0.37
13 | Cc1cccc(NC(=S)NNC(=O)c2csc(C(C)C)c2)c1 | 8.28 (active)
14 | O=C(NNC(=S)Nc1cccc(C(F)(F)F)c1)c1cccc(Cl)c1 | 2.97
15 | O=C(NN=C(Cc1ccccc1)Cc1ccccc1)c1ccc(F)cc1 | 4.71 (active)
16 | Cc1cc2nc(CCN(Cc3cccnc3)C(=S)Nc3ccccc3)[nH]c2cc1C | 0.259
17 | CC(=O)C1=C(c2ccccc2)NC(=S)NC1c1cc(Cl)c(OC(C)C)c(Cl)c1 (stereo not given) | 0.616
18 | O=C(Cn1c(=O)[nH]c2ccsc2c1=O)NC1CCCCCC1 | 8.37 (active)
19 | Cc1ccnc2nc(C(=O)Nc3nnc(CC(C)C)s3)nn12 | -0.0103
20 | S=C(Nc1ccccc1Oc1ccccc1)Nc1cccc(Cl)c1Cl | 4.09 (active)
21 | CCOc1ccccc1CNS(=O)(=O)c1ccc2c(c1)oc(=O)n2C | -0.853
22 | O=C(Nc1ccccc1N1CCCCC1)c1cccs1 | 0.223
23 | CCN1CCN(Cc2ccccc2NC(=O)Nc2ccc(C)cc2)CC1 | 0.088
24 | CC(C)C(NC(=O)C1CCCCC1)C(=O)Nc1ccncc1 (stereo not given) | 0.244
25 | COc1ccc(OCC(=O)Nc2ccc(C)cc2)cc1 | -0.351
26 | CCCC1Cc2nc(N3CCCCC3)c(C#N)cc2CO1 (stereo not given) | 0.443
27 | COc1ccc(CC(=O)N/N=C/c2cccn2-c2ccc([N+](=O)[O-])cc2)cc1OC | -0.892

Row | Structure (SMILES) | z-score
28 | Cn1c(/C=N/NC(=O)c2ccccc2)nc2ccccc21 | 0.298
29 | Cc1c(Nc2nc3ccccc3nc2NS(=O)(=O)c2ccccc2)c(=O)n(-c2ccccc2)n1C | -0.716
30 | CC1Cc2ccccc2N1C(=S)Nc1ccc(S(N)(=O)=O)cc1 (stereo not given) | 0.0257
31 | COc1cccc(C(=O)N/N=C(/CCC(=O)O)c2ccccc2)c1 | -0.189
32 | CCCn1nnc(NC(=O)COc2ccc(C3CCCCC3)cc2)n1 | 2.04
33 | Cc1ccc(C(=O)CNc2cccc(Cl)c2)cc1 | -0.0331
34 | FC(F)(F)c1ccccc1NC(=S)N1CCN(c2ncccn2)CC1 | -0.0651
35 | COCCNC(=O)c1ccc(C(=O)C(=O)c2ccccc2)cc1 | -0.189
36 | Cc1c(NC(=O)C(C)OC(=O)c2sc3ccccc3c2Cl)c(=O)n(-c2ccccc2)n1C (stereo not given) | -0.273
37 | CCc1ccc2oc(-c3cccc(N)c3)nc2c1 | -0.135
38 | Cc1ccc(SC(C)C(=O)Nc2ccc(S(=O)(=O)N3CCOCC3)cc2)cc1 (stereo not given) | 6.05 (active)
39 | COc1ccccc1OCC(O)Cn1c(=N)n(CCN2CCCCC2)c2ccccc21 (stereo not given) | -0.0021
40 | COc1ccc2cnn(Cc3ccccc3)c(=O)c2c1OC | 0.037
41 | O=C(NC(Nc1nc2ccc([N+](=O)[O-])cc2s1)(C(F)(F)F)C(F)(F)F)c1cccnc1 | 0.978
42 | CCc1cccc(CC)c1NC(=O)COC(=O)c1ccc2c(c1)S(=O)(=O)c1ccccc1C2=O | -0.326
43 | N#Cc1c(-c2ccccc2)[nH]c(=S)[nH]c1=O | -0.744
44 | O=C1NC(=S)SC1=C1CCCCCC1 | 17.1 (active)
45 | CN(C)c1ccnc(Oc2ccc(C(C)(C)C)cc2)c1C#N | -0.212
46 | Nc1nonc1C(=O)NCCNCc1ccccc1OCc1ccccc1F | 1.61
47 | COc1ccc(Cc2c(N)nc(N)nc2N)cc1 | -0.264
48 | COc1ccccc1-n1cnnc1SCC(=O)N1CC(=O)Nc2ccccc21 | -0.0356
49 | Cc1cc(C(=O)N=Nc2c(O)n(C(C)C)c3ccccc23)n[nH]1 | 0.232
50 | CC(C)(C)c1nnc(N/N=C/c2ccc(Br)cc2)n(N)c1=O | 0.0626
51 | O=C(COC(=O)[C@H](Cc1c[nH]c2ccccc12)NC(=O)c1ccc(Cl)cc1)Nc1ccc2c(c1)OCO2 | 0.558
52 | Fc1cc(F)c2nc(Nc3nc4c(F)cccc4s3)sc2c1 | 9.18 (active)
53 | O=S(=O)(NCCc1csc(-c2cccnc2)n1)c1ccc(Cl)s1 | 2.22
54 | S=c1[nH]nc(-c2ccc3ccccc3n2)n1Cc1ccccc1 | 0.834

Row | Structure (SMILES) | z-score
55 | CCn1nc(C(=O)OCC(=O)c2ccc3c(c2)OCCO3)c2ccccc2c1=O | -0.721
56 | Cc1ccc(NC(=O)c2cc(-c3ccccc3)nn2-c2ccccc2)c(Br)c1 | 0.496
57 | CC(C)C(NC(=O)c1ccccc1NC(=O)c1ccco1)C(=O)O (stereo not given) | -0.744
58 | Cc1ccc(/C=C/C2=NN(Cc3ccc(Cl)c(Cl)c3)C(=O)CC2)cc1 | -0.176
59 | Cn1cc(C(=O)Nc2cccc(F)c2)cn1 | 0.0603
60 | COc1ccc(CCN2C(=O)CC(C(N)=O)SC2=Nc2ccccc2)cc1OC (stereo not given) | 1.15
61 | Cc1ccc(C)c(NC(=O)c2cc(-c3ccccc3)nn2-c2ccccc2)c1 | 2.08
62 | c1ccc2c(NC3CCCC3)nnc(NC3CCCC3)c2c1 | 3.18 (active)
63 | CCc1nc(SCc2nnc(-c3ccc(C)cc3)o2)c2c(C)c(C)sc2n1 | 2.26
64 | Cc1cc(C)nc(N/N=C/c2ccccc2OCc2cccc(Br)c2)n1 | -0.027
65 | CC1CCN(CCCNC(=O)c2ccc3c(=O)n(CCc4ccccc4)c(=O)[nH]c3c2)CC1 | 4.09 (active)
66 | Cc1c(C(=O)NCc2ccccc2)oc2ccc(S(=O)(=O)N3CCC4(CC3)OCCO4)cc12 | -0.293
67 | CC1CCN(c2ccccc2NC(=S)NC(=O)c2ccc(-c3cccc([N+](=O)[O-])c3)o2)CC1 | 0.191
68 | O=C(CSc1nnc(-c2ccco2)n1-c1ccccc1)N1CCc2ccccc21 | 0.00192
69 | O=CN1CC(=O)N(c2ccccc2)c2c([nH]c3ccccc23)C1 | 0.383
70 | O=C(Cn1nc(Cc2cccnc2)c2ccccc2c1=O)N1CCN(C(=O)c2ccco2)CC1 | -0.426
71 | O=C(NC(=S)Nc1ccccc1Cl)c1csnn1 | 11.5 (active)
72 | O=C(NCCc1csc(-c2cccnc2)n1)c1cccc2ccccc12 | 0.472
73 | CCCC(=O)NC(=S)Nc1ccc(Cl)cn1 | 0.131
74 | CN(C)S(=O)(=O)N(CC(=O)Nc1ccccc1)c1ccccc1 | 0.311
75 | CCc1cc(C(=O)NCCN(C)C)cs1 | 0.168
76 | Cn1c(=NCC(O)COc2ccccc2)sc2ccccc21 (stereo not given) | 2.27
77 | CCOCCn1c(=NC(=O)c2cc(Cl)sc2Cl)sc2cc(S(N)(=O)=O)ccc21 | -0.0217
78 | COC(=O)c1ccc(NS(=O)(=O)c2ccc(OC)cc2)cc1 | 0.37
79 | CCOC(=O)c1cnc(SCC(=O)Nc2nnc(CC)s2)nc1N | 0.763
80 | O=C(O)C1CC(=O)n2c(nc3ccccc32)S1 (stereo not given) | 0.555
81 | CCN1CCN(C(=O)C2c3cc(OC)c(OC)cc3C(=O)N(C)C2c2ccc(SC)cc2)CC1 (stereo not given) | 0.574

Row | Structure (SMILES) | z-score
82 | CCNCCOC(c1ccccc1)c1ccccc1 | 0.455
83 | CCCCn1c(SCC(=O)NCc2ccco2)nc2c(sc3ccccc32)c1=O | -0.00992
84 | COc1ccc(NC(=O)c2cc3ccccn3n2)cc1 | -0.0979
85 | CCN(CC)CCCn1c(=S)[nH]c2cc(OC)c(OC)cc2c1=O | -0.0622
86 | CNC(=S)NNC(=O)Cc1ccc(O)cc1 | 0.306
87 | Cc1ccccc1OCC(O)Cn1nnc2ccccc21 (stereo not given) | -0.244
88 | COc1cc(CNCCO)cc(Br)c1OCc1ccccc1Cl | 1.32
89 | COc1ccc(/C=C2\C(=O)N(c3c(Cl)cc(Cl)cc3Cl)N=C2NC(=O)c2cccc([N+](=O)[O-])c2)cc1 | -0.0535
90 | COC(=O)[C@H](CC(C)C)NC(=O)Nc1ccc2c(c1)OCCO2 | 3.6 (active)
91 | CCOC(=O)C1CCC2(CC1)C(C#N)=C(N)Oc1n[nH]c(C)c12 (stereo not given) | 0.0849
92 | CCN=c1sc2ccccc2n1CC(O)COc1ccccc1 (stereo not given) | 0.979
93 | Cc1cccc(N/C=C/c2onc(C)c2[N+](=O)[O-])c1 | 1.43
94 | O=C(c1ccc2c(=O)n(C3CCCC3)c(=S)[nH]c2c1)N1CCc2ccccc21 | 9.93 (active)
95 | CN(C(=S)Nc1ccc(Oc2ccccc2)cc1)C1CCCCC1 | 0.0776
96 | COn1c(=O)c(=O)n(O)c2ccccc21 | -0.141
97 | CC1CCCN(C(=O)CSCC(=O)Nc2nc(-c3cccs3)cs2)C1 (stereo not given) | 0.503
98 | Cn1nnnc1SCC(=O)Nc1nc(-c2ccccc2)c(-c2ccccc2)o1 | -0.0372
99 | COc1ccc(Cl)cc1C(=O)NNC(=S)NC(=O)c1cc(-c2ccc(Cl)cc2)nc2ccccc12 | 0.219
100 | Cc1ccc(CNc2oc(-c3ccco3)nc2C#N)cc1 | -0.32
101 | CCCCOc1ccc(-c2nc(=S)[nH][nH]2)cc1 | 0.294
102 | NC1=NC2(CCCCC2)N(c2cccc(Cl)c2)C(N)=N1 | 0.453
103 | CCN(CC)CCn1c(=S)[nH]c2ncccc2c1=O | 0.0629
104 | CC12CCC(C(=O)Nc3ccc(SC(F)F)cc3)(CC1=O)C2(C)C (stereo not given) | 0.519
105 | COc1ccccc1N1C(N)=NC(N)=NC1(C)C | -0.0746
